Test results taken from the supplement of paper PMC10849652.
Of roughly 7,900 targets only a part is listed; those with a hit were picked by preference. About 0.6% of all pairs of compound and target were hits. A number with no mark means an inactive call.

Columns and labels:
Experiment in all cases: log2 fold change, soluble protein after heating vs DMSO (PISA); higher = thermal stabilisation; K562 cells, 10 uM, 30 min; active = over 0.2 and 3.5 SD of the protein, either way, in both replicates (recomputed)
[1] = compound: COC1=CC=C(C=C1)CN2C=CC3=C2C=C(C=C3)C(=O)NO
Procedure, shortened: (§1)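 K562 cells at 2×10^6 cells/mL were treated with 10 μM compound for 30 min. Aliquots were heated for 3 min across 48°C-58°C, pooled, and extracted in PBS with 0.5% NP-40 at 4°C; soluble protein was the supernatant after 21,000xg for 90 min. Soluble protein was quantified by TMTpro 16plex LC-MS/MS with channel sums equalised, and reported as log2 fold change in thermal stability against DMSO controls, with values from duplicates.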

filanesib = compound: CON(C)C(=O)N1N=C(c2cc(F)ccc2F)S[C@@]1(CCCN)c1ccccc1 [filanesib]
Procedure, shortened: as §1

zotarolimus = compound: CO[C@H]1C[C@@H]2CC[C@@H](C)[C@@](O)(O2)C(=O)C(=O)N2CCCC[C@H]2C(=O)O[C@H]([C@H](C)C[C@@H]2CC[C@H](n3cnnn3)[C@H](OC)C2)CC(=O)[C@H](C)/C=C(\C)[C@@H](O)[C@@H](OC)C(=O)[C@H](C)C[C@H](C)/C=C/C=C/C=C/1C [zotarolimus]
Procedure, shortened: as §1

idasanutlin = compound: COc1cc(C(=O)O)ccc1NC(=O)[C@@H]1N[C@@H](CC(C)(C)C)[C@](C#N)(c2ccc(Cl)cc2F)[C@H]1c1cccc(Cl)c1F [idasanutlin]
Procedure, shortened: as §1

alisertib = compound: COc1cc(Nc2ncc3c(n2)-c2ccc(Cl)cc2C(c2c(F)cccc2OC)=NC3)ccc1C(=O)O [alisertib]
Procedure, shortened: as §1

[2] = compound: COc1cc2nc(-c3cc(F)ccc3O)nc(N[C@@H]3CNC[C@H]3C(C)(C)O)c2cc1OC
Procedure, shortened: as §1

gefitinib = compound: COc1cc2ncnc(Nc3ccc(F)c(Cl)c3)c2cc1OCCCN1CCOCC1 [gefitinib]
Procedure, shortened: as §1

[3] = compound: COc1cccc2cc(-c3nc([C@H]4CC[C@H](C(=O)O)CC4)n4ncnc(N)c34)[nH]c12
Procedure, shortened: as §1

lapatinib = compound: CS(=O)(=O)CCNCc1ccc(-c2ccc3ncnc(Nc4ccc(OCc5cccc(F)c5)c(Cl)c4)c3c2)o1 [lapatinib]
Procedure, shortened: as §1

pictilisib = compound: CS(=O)(=O)N1CCN(Cc2cc3nc(-c4cccc5[nH]ncc45)nc(N4CCOCC4)c3s2)CC1 [pictilisib]
Procedure, shortened: as §1

[4] = compound: CS(=O)(=O)c1ccc(-c2cnc(N)c(C(=O)Nc3ccccc3)n2)cc1
Procedure, shortened: as §1

crizotinib = compound: C[C@@H](Oc1cc(-c2cnn(C3CCNCC3)c2)cnc1N)c1c(Cl)ccc(F)c1Cl [crizotinib]
Procedure, shortened: as §1

[5] = compound: C[C@@H]1COCCN1C2=NC(=NC(=C2)C3(CC3)S(=O)(=O)C)C4=C5C=CNC5=CC=C4
Procedure, shortened: as §1

[6] = compound: C[C@H](C1=CC=C(C=C1)C(=O)NC2=C3C=CNC3=NC=C2)N
Procedure, shortened: as §1

duvelisib = compound: C[C@H](Nc1ncnc2nc[nH]c12)c1cc2cccc(Cl)c2c(=O)n1-c1ccccc1 [duvelisib]
Procedure, shortened: as §1

gandotinib = compound: Cc1cc(Nc2cc(CN3CCOCC3)c3nc(C)c(Cc4ccc(Cl)cc4F)n3n2)n[nH]1 [gandotinib]
Procedure, shortened: as §1

tozasertib = compound: Cc1cc(Nc2cc(N3CCN(C)CC3)nc(Sc3ccc(NC(=O)C4CC4)cc3)n2)n[nH]1 [tozasertib]
Procedure, shortened: as §1

[7] = compound: Cc1cc(SCc2sc(-c3ccc(C(F)(F)F)cc3)nc2C)ccc1OCC(=O)O
Procedure, shortened: as §1

doramapimod = compound: Cc1ccc(-n2nc(C(C)(C)C)cc2NC(=O)Nc2ccc(OCCN3CCOCC3)c3ccccc23)cc1 [doramapimod]
Procedure, shortened: as §1

ispinesib = compound: Cc1ccc(C(=O)N(CCCN)[C@@H](c2nc3cc(Cl)ccc3c(=O)n2Cc2ccccc2)C(C)C)cc1 [ispinesib]
Procedure, shortened: as §1

Sequence of UniProt P84103 (P84103 whole entry, looked up): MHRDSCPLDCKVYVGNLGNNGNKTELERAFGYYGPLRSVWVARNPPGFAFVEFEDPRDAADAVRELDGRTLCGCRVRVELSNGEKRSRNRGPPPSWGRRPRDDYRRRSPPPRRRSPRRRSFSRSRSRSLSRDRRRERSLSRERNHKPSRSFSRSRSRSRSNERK
Sequence of UniProt O15198 (O15198 whole entry, looked up): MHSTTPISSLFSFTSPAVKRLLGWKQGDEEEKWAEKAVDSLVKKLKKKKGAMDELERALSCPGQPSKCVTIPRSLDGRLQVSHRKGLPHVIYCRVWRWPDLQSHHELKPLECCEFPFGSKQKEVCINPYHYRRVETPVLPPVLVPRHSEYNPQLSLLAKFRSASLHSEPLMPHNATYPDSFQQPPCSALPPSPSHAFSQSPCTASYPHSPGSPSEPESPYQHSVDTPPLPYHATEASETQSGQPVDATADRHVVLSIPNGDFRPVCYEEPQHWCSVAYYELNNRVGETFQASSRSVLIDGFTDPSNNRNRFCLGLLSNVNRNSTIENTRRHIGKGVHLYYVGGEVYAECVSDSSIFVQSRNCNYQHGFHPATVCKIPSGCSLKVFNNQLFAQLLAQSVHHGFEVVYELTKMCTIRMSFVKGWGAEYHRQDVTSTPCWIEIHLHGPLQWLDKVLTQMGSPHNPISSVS
Sequence of UniProt Q9P016 (Q9P016 whole entry, looked up): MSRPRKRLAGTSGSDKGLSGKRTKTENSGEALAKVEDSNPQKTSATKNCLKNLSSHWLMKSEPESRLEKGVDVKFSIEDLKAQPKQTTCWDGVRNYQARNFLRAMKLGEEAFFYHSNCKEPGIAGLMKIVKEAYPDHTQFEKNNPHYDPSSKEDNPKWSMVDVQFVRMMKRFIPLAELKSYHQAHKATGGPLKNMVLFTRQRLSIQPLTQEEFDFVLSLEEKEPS
Sequence of UniProt Q01130 (Q01130 whole entry, looked up): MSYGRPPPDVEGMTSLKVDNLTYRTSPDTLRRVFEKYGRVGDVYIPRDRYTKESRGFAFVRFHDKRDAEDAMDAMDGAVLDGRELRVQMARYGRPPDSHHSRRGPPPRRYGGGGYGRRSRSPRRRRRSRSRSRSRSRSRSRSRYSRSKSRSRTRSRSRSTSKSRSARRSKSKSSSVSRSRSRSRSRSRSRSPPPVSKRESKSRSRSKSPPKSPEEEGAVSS
Sequence of UniProt Q66K14 (Q66K14 whole entry, looked up): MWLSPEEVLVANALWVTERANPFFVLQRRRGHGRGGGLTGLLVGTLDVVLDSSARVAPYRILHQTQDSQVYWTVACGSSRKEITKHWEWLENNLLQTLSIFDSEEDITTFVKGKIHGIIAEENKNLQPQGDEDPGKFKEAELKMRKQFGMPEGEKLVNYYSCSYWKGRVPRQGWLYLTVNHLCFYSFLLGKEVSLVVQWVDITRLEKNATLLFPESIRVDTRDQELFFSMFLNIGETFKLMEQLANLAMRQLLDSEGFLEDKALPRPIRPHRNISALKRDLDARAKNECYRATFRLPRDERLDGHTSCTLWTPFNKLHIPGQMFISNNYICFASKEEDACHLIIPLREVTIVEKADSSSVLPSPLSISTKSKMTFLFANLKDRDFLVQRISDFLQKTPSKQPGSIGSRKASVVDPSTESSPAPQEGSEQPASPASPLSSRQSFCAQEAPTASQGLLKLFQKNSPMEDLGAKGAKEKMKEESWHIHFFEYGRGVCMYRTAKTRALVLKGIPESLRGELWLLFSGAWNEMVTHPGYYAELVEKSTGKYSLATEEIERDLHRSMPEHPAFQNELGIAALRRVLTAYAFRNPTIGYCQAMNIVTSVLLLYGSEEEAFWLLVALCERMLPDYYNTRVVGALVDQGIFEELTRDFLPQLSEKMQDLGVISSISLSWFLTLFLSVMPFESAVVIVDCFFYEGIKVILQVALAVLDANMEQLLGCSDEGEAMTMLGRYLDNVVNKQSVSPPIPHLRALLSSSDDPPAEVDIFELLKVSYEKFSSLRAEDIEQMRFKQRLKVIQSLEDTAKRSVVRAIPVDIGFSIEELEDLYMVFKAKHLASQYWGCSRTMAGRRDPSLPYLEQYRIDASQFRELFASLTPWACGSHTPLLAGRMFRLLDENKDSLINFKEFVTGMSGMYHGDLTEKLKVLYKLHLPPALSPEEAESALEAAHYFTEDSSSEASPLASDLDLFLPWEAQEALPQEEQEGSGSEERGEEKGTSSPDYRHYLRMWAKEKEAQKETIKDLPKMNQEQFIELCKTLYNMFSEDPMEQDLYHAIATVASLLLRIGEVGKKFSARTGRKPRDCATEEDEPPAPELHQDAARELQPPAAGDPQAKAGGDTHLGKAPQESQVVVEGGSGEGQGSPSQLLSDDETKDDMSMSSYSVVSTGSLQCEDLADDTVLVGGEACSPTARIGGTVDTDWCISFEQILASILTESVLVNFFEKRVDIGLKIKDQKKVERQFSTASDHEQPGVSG
Sequence of UniProt Q9UDY2 (Q9UDY2 whole entry, looked up): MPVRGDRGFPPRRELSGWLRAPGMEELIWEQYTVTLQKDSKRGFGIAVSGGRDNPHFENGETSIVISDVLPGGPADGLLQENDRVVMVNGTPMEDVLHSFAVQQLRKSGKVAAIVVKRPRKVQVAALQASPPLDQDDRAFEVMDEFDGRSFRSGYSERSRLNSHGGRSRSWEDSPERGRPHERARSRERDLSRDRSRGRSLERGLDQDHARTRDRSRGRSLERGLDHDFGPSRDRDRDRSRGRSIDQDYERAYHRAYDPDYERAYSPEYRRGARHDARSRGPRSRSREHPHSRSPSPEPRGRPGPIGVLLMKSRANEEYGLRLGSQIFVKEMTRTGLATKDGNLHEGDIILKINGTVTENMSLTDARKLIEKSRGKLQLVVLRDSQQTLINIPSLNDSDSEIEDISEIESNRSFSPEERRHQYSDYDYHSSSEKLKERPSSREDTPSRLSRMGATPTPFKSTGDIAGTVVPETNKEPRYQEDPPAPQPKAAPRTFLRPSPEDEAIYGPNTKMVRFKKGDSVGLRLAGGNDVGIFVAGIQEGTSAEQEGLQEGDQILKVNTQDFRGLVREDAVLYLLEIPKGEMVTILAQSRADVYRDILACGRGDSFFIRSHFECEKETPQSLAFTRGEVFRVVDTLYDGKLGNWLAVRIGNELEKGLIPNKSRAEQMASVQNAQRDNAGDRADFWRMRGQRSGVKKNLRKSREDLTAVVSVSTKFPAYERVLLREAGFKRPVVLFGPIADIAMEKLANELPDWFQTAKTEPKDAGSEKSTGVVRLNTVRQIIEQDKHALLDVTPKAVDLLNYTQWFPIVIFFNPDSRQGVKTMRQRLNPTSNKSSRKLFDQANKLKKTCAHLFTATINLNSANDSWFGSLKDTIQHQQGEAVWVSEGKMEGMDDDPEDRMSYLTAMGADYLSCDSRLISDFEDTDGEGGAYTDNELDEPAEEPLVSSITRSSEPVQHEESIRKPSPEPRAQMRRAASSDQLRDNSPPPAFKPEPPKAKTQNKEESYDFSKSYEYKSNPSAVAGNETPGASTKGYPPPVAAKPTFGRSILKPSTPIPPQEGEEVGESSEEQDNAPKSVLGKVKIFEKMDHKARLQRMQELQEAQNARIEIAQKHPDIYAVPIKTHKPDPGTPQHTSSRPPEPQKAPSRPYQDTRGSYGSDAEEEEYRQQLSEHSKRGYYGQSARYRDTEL
Sequence of UniProt Q92581 (Q92581 whole entry, looked up): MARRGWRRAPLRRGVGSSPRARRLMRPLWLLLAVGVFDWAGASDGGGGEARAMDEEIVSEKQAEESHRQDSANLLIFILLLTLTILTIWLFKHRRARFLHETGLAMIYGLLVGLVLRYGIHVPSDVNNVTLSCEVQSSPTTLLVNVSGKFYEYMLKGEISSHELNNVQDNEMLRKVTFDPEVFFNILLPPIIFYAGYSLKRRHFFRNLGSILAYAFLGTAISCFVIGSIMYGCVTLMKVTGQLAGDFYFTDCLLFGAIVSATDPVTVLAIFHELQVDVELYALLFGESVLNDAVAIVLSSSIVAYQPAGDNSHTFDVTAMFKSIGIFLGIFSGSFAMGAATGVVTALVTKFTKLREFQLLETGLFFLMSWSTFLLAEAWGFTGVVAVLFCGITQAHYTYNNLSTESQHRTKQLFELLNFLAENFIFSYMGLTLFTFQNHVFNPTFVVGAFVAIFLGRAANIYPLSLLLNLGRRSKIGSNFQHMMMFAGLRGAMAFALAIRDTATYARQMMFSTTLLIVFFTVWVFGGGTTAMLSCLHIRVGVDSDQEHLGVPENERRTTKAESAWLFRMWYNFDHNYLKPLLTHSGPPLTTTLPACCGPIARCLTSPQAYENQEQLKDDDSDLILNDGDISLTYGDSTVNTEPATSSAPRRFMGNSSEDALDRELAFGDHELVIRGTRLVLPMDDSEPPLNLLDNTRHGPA
Sequence of UniProt O76094 (O76094 whole entry, looked up): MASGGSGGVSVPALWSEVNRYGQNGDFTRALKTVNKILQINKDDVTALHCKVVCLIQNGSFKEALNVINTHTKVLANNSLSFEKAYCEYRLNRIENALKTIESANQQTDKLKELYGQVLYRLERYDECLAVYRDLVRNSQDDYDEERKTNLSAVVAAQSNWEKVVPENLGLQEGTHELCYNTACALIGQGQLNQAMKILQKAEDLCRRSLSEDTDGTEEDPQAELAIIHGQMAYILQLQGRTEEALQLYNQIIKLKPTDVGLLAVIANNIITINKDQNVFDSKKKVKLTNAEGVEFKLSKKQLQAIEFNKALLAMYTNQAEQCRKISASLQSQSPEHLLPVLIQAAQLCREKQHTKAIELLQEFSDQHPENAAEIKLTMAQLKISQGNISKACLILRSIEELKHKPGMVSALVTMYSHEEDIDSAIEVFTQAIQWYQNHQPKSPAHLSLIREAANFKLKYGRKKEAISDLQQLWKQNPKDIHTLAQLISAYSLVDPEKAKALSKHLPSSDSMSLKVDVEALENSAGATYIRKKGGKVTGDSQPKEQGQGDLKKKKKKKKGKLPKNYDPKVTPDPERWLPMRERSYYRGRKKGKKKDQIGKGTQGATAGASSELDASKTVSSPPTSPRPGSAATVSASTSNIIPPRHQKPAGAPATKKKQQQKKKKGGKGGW

Target	log2 fold change [1]	log2 fold change (filanesib)	log2 fold change (zotarolimus)	log2 fold change (idasanutlin)	log2 fold change (alisertib)	log2 fold change [2]	log2 fold change (gefitinib)	log2 fold change [3]	log2 fold change (lapatinib)	log2 fold change (pictilisib)	log2 fold change [4]	log2 fold change (crizotinib)	log2 fold change [5]	log2 fold change [6]	log2 fold change (duvelisib)	log2 fold change (gandotinib)	log2 fold change (tozasertib)	log2 fold change [7]	log2 fold change (doramapimod)	log2 fold change (ispinesib)
SLIRP (UniProt Q9GZT3)	0.088	-0.429 (active)	-0.054	0.041	-0.08	-0.648 (active)	0.041	0.023	-0.042	-0.15	-0.046	-0.267	-0.202	0.058	0.029	0.162	-0.075	0.146	-0.045	-0.149
SRSF3 (UniProt P84103)	-0.226	0.193	-0.054	0.217	-0.101	-0.011	-0.026	-0.009	-0.006	-0.018	-0.081	0.061	-0.27	0.128	-0.081	0.247	-0.027	-0.024	-0.019	-0.095
TBC1D9B (UniProt Q66K14)	-0.037	0.151	0.042	-0.003	0.03	-0.026	-0.072	0.03	-0.031	0.068	0.041	-0.084	0.016	0.008	0.01	0.024	0.055	0.072	0.007	-0.127
TBC1D23 (UniProt Q9NUY8)	0.07	-0.184	-0.002	0.068	0.023	-0.19	-0.058	0.021	-0.053	-0.067	-0.026	-0.019	0.022	0	0.002	-0.205	-0.042	0.028	-0.027	-0.48 (active)
TJP2 isoform 7 (UniProt Q9UDY2)	0.019	0.093	0.068	-0.017	-0.151	-0.091	0.042	0.012	0.008	0.067	0.006	-0.026	0.064	-0.017	0.056	-0.089	0.071	0.071	0.068	-0.065
THYN1 (UniProt Q9P016)	-0.01	-0.009	0.015	-0.011	-0.065	0.035	0.028	-0.007	-0.039	-0.032	-0.015	0.061	0.001	0.011	0.071	0.021	-0.024	0.087	-0.036	-0.002
STK39 (UniProt Q9UEW8)	-0.016	-0.033	0.062	-0.06	-0.044	0.034	-0.014	-0.036	-0.002	0.107	0.109	-0.174	0.028	0.061	0.007	-0.038	-0.049	0.048	-0.027	-0.038
SMAD9 (UniProt O15198)	-0.002	0.009	-0.033	-0.132	-0.014	-0.012	0.066	-0.005	0.051	0.148	0.016	0.019	0.068	0.037	0.014	-0.197	-0.069	0.074	-0.013	-0.169
TK1 (UniProt P04183)	-0.012	-0.258 (active)	-0.023	-0.011	-0.034	0.021	-0.018	0.073	-0.009	0.045	-0.046	0.011	-0.008	-0.097	0.004	-0.055	-0.032	-0.03	-0.013	0.017
SRP72 (UniProt O76094)	0.003	0.075	0.048	-0.045	-0.131	0.023	0.007	-0.235	-0.043	0	0.021	-0.121	-0.017	0.167	-0.004	-0.08	0.068	0.154	0.051	-0.185
SPAST (UniProt Q9UBP0)	0.03	-0.028	-0.006	-0.038	-0.1	0.096	-0.019	-0.042	-0.019	-0.041	0.002	-0.074	0.043	0.001	0.069	-0.025	-0.01	0.15	-0.078	-0.001
SLC9A6 isoform 2 (UniProt Q92581)	-0.077	-0.051	-0.062	-0.011	-0.013	0.062	-0.017	0.071	0.003	0.129	0.028	0.048	0.022	-0.005	0.079	-0.105	-0.024	-0.067	0	-0.331 (active)
TLK2 isoform 2 (UniProt Q86UE8)	-0.019	0.038	0.032	0.087	0.115	-0.036	0.007	0.06	0.041	-0.071	-0.063	-0.031	0.139	-0.095	-0.007	0.165	-0.047	-0.07	-0.042	0.019
SLC7A6 (UniProt Q92536)	-0.236 (active)	0.009	-0.001	-0.02	-0.069	0.028	0.073	0.048	0.033	0.048	-0.011	0.065	-0.173	-0.149	0.116	-0.114	-0.006	-0.041	0.001	0.17
SRSF2 (UniProt Q01130)	-0.071	0.118	0	0.123	-0.076	-0.003	0.038	0.024	0.039	0.027	0.005	0.023	-0.107	0.006	0.013	0.092	-0.037	-0.006	-0.033	-0.036
